A selection: hits, their analogues and other compounds. The true share with any hit is near 21%.
Pf growth 96h: inhibits malaria parasite growth, 96 h; P. falciparum luciferase reporter growth, 96 h; Potency, µM (titrated, usually from 28.7 µM), hits mostly inhibitors; 320,000 compounds, 6.9% hits; AID 504834
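P. falciparum expressing integrated firefly luciferase grown in erythrocytes (2% hematocrit, 0.05% parasitemia final) with compounds for 96 hours at 37 C, 5% CO2. Growth inhibition read as loss of luminescence after adding luciferase detection reagent.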
AMA1 RON2 block: disrupts binding of P. falciparum AMA1 to RON2; AlphaScreen AMA1-biotinylated RON2 peptide binding; Potency, µM (titrated, usually from 58.2 µM), usual class: inhibitors; 360,000 compounds, 0.2% hits; AID 720542; note: nearly all actives have a fitted effect of over 45% in size
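AMA1 (3D7) with his tag at 25 nM final met compounds first, then biotinylated RON2 peptide at 25 nM; detection used donor plus acceptor beads, 10 µg/mL apiece, read by AlphaScreen after 30 min at room temperature.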
Pf growth 48h: P. falciparum growth inhibition at 48 hours (one generation) | P. falciparum luciferase growth in erythrocytes, 48 h | Potency, µM (doses to about 28.7 µM), hits mostly inhibitors | 310,000 compounds, 5.9% hits
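Luminescence readout; reporter = integrated firefly luciferase in P. falciparum. RBC culture at 2% hematocrit, 0.1% parasitemia final, 37 C/5% CO2; decreased signal taken as growth inhibition.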
Cycloheximide cs: counter-screen hit for Shiga toxin inhibitors, cycloheximide; max response, %; cell reporter, cycloheximide protein synthesis inhibition counterscreen; 300,000 compounds, 12% hits; in the data active = max response mostly above about 13%, no sharp cut-off; inactive = mostly below about 14%; note: read at 38.3 µM for the half of the compounds with a filed dose
Shiga inhibitor: Shiga toxin inhibition; Vero cells, Shiga toxin protein synthesis inhibition reporter; inhibition, % at 38.7 µM; 290,000 compounds, 9.2% hits; AID 2315; in the data active = inhibition mostly above about 28%, no sharp cut-off; inactive = mostly below about 43%
HCV inhibitor: HCV inhibition; Huh7.5.1 HCVcc-Cre infection, luciferase reporter, 44 h; Potency, µM (doses to about 41.8 µM), hits mostly inhibitors; 340,000 compounds, 3.4% hits
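Cells seeded at 1,000/well and cultured 4 h, then compounds added followed by HCVcc-Cre virus (~0.5 moi). After 44 h further culture, luciferase substrate was added, plates held 15 min at room temperature, and luminescence read for 15 sec.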
Numbers stand for hits; ! = not active in a repeat. Unless noted, calls come from the whole dose curve; as a rule, active = well fitted curve in the direction sought with a large enough effect; inconclusive = small, poorly fitted or top-dose-only effect, or another doubt; inactive = no such curve, though single readings can be large; an effect the other way counts as inactive or inconclusive.

Screening COc1ccc(NC(=O)C(C2CC2)n2c(=O)c(-c3ccccc3)nc3ccccc32)cc1 (stereo not given) returned AMA1 RON2 block inactive.
`COc1ccc(NC(=O)CSc2ccccn2)cc1` gave Pf growth 96h inconclusive, AMA1 RON2 block inactive, Pf growth 48h inactive, Cycloheximide cs 49.3, Shiga inhibitor 61.6 and HCV inhibitor inactive.
`Cc1nc(NC(=O)c2c(-c3ccccc3Cl)noc2C)sc1C` gave Pf growth 96h inconclusive, AMA1 RON2 block inactive, Pf growth 48h inconclusive, Cycloheximide cs inactive, Shiga inhibitor inactive and HCV inhibitor inconclusive.
Screening CCC(CO)(C(=O)OC1CC2CCC(C1)N2C)c1ccccc1 (stereo not given) returned Pf growth 96h 11.7µM, AMA1 RON2 block inactive, Pf growth 48h inactive, Cycloheximide cs inactive, Shiga inhibitor inactive and HCV inhibitor inactive.
`CC(C)N(C(=O)[C@H]1C[C@H](CC(=O)NCCC2=CCCCC2)C(=O)N2CCc3c([nH]c4ccc(Cl)cc34)[C@]12C)C(C)C` gave AMA1 RON2 block inactive and HCV inhibitor inactive.
For COC(=O)c1cc(CSc2nc3ccccc3c(=O)n2C)oc1C the results were Pf growth 96h inactive, AMA1 RON2 block inactive, Pf growth 48h inconclusive, Cycloheximide cs inactive, Shiga inhibitor inactive and HCV inhibitor inconclusive.
Screening COc1ccc(CCCNC(=O)C2(C)Cc3c(-c4ccc5c(c4)OCO5)ccnc3O2)cc1 (stereo not given) returned AMA1 RON2 block inactive.
Screening CCC(C)(C)NC(=O)Cc1ccc(Cl)cc1 returned Pf growth 96h inactive, AMA1 RON2 block inactive, Pf growth 48h inactive, Cycloheximide cs 25, Shiga inhibitor inactive and HCV inhibitor inactive.
Screening Cc1ccc(S(=O)(=O)N2CCN(C(=O)c3cc(S(=O)(=O)N(C)C)ccc3N3CCCC3)CC2)c(C)c1 returned Pf growth 96h 5.22µM, AMA1 RON2 block inactive, Pf growth 48h 2.94µM and HCV inhibitor inconclusive.
Screening COc1ccc(NC(=O)CSCC(=O)NCCc2ccccn2)cc1 returned Pf growth 96h inactive, AMA1 RON2 block inactive, Pf growth 48h inactive, Cycloheximide cs inactive, Shiga inhibitor inactive and HCV inhibitor inactive.
Screening COc1ccc(CCNC(=O)c2nn(C)cc2Cl)cc1 returned Pf growth 96h inactive, AMA1 RON2 block inactive, Pf growth 48h inactive, Cycloheximide cs 27, Shiga inhibitor 76 and HCV inhibitor inactive.
COc1ccc(OCC(=O)N2c3ccc(C)cc3C3CN(C)CCC32)cc1 (stereo not given) was read as Pf growth 96h inactive, AMA1 RON2 block inactive, Pf growth 48h inactive, Cycloheximide cs inactive, Shiga inhibitor inactive and HCV inhibitor inactive.
For c1ccc(CN2CCN(c3ncccn3)CC2)cc1 the results were Pf growth 96h inactive, AMA1 RON2 block inactive, Pf growth 48h inactive, Cycloheximide cs inactive, Shiga inhibitor inactive and HCV inhibitor inactive.
`CC(C)CNc1ncnc2c1ncn2[C@H]1CN(Cc2ccco2)C[C@@H](CO)O1` gave AMA1 RON2 block inactive.
For CN1C(=O)C(C)(C)c2cc(S(=O)(=O)N3CCC(C(=O)NCc4ccc(F)cc4)CC3)ccc21 the results were Pf growth 96h 13.1µM, AMA1 RON2 block inactive, Pf growth 48h inconclusive, Cycloheximide cs inactive, Shiga inhibitor inactive and HCV inhibitor inactive.
Cc1cc(NC(=O)CCC(=O)N(c2ccccc2)C(C(=O)NC(C)(C)C)c2ccccc2Cl)no1 (stereo not given) was read as Pf growth 96h inactive, AMA1 RON2 block inactive, Pf growth 48h 13.1µM, Cycloheximide cs inactive, Shiga inhibitor inactive and HCV inhibitor inactive.
For O=C(NCc1ccc2c(c1)OCO2)c1cc(Cl)ccc1Cl the results were Pf growth 96h inactive, AMA1 RON2 block inactive, Pf growth 48h inactive, Cycloheximide cs 13 and HCV inhibitor inactive.
Screening CCN1CCN(C(=O)c2cc(COc3c(C)cccc3C)on2)CC1 returned Pf growth 96h inconclusive, AMA1 RON2 block inactive, Pf growth 48h inactive, Cycloheximide cs 19, Shiga inhibitor inactive and HCV inhibitor inactive.
CCOCCCNC(=O)CN1CCN(c2ccc(F)cc2)CC1 was read as Pf growth 96h inactive, AMA1 RON2 block inactive, Pf growth 48h inactive, Cycloheximide cs inactive, Shiga inhibitor inactive and HCV inhibitor inactive.
CCOC(=O)C1CCN(C(=O)c2cc3c(-c4ccc(OC)c(OC)c4)nn(C)c3s2)CC1 was read as Pf growth 96h inconclusive, AMA1 RON2 block inactive, Cycloheximide cs inactive, Shiga inhibitor inactive and HCV inhibitor inactive.
